Eight compounds from the supplement of paper PMC6897291 can be followed below.

For assay [1], the system named is U-2932. Kind of assay: growth inhibition by drug alone (1 - RLU/untreated control) (fraction); higher = stronger inhibition. Particulars: 177Lu-lilotomab satetraxetan 0 ug/ml. The essentials: (§1)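 With or without 18 h pretreatment by a radiolabelled anti-CD37 antibody conjugate (~600 MBq/mg; 0.5 µg/ml RIVA, 1 µg/ml U-2932), RIVA and U-2932 cells were washed and plated at 3,000 cells/well. Pre-printed compound doses were 10/100 nM for RIVA and 10/1,000 nM for U-2932. Growth inhibition uses RealTime-Glo RLU relative to the untreated no-drug wells. The calculation is 1 − RLU/mean of 48 such wells per plate, with reads daily from day 3 after 1 h at 37°C.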

For assay [2], the system named is RIVA. The description is as above. Particulars: 177Lu-lilotomab satetraxetan 0 ug/ml. The essentials:
as §1

The subject of assay [3] is U-2932. Kind of assay: growth inhibition by drug plus 177Lu-lilotomab satetraxetan (1 - RLU/untreated control) (fraction); higher = stronger inhibition. The note with it: 177Lu-lilotomab satetraxetan 1 ug/ml. The essentials:
as §1

Assay [4] relates to RIVA. The description is as above. Particulars: 177Lu-lilotomab satetraxetan 0.5 ug/ml. The essentials:
as §1

On to `CN(C)CCN(C)CCc1ccc(Cl)c(Cl)c1`, for which the “growth inhibition by drug alone” value was -0.0253 with U-2932 [1] (10 nM, time (day): 3); -0.0155 with U-2932 [1] (10 nM, time (day): 4); 0.000169 in the assay on U-2932 [1] (10 nM, time (day): 5); 0.0547 with U-2932 [1] (10 nM, time (day): 6); -0.0569 in the assay on U-2932 [1] (1000 nM, time (day): 3); -0.0395 with U-2932 [1] (1000 nM, time (day): 4). In addition, the “growth inhibition by drug alone” value in the assay on U-2932 [1] (1000 nM, time (day): 5) is -0.0761; in the assay with U-2932 [1] (1000 nM, time (day): 6), -0.214; in the assay with RIVA [2] (10 nM, time (day): 3) it was -0.216; in the assay with RIVA [2] (10 nM, time (day): 4), -0.209; with RIVA [2] (10 nM, time (day): 5), -0.338; with RIVA [2] (10 nM, time (day): 6), -0.472. In addition, the “growth inhibition by drug alone” value in the assay with RIVA [2] (100 nM, time (day): 3) is -0.276; with RIVA [2] (100 nM, time (day): 4) it was -0.227; in the assay on RIVA [2] (100 nM, time (day): 5) it was -0.333; with RIVA [2] (100 nM, time (day): 6), -0.453. Moreover, the “growth inhibition by drug plus 177Lu-lilotomab satetraxetan” value is -0.0419 in the assay on U-2932 [3] (10 nM, time (day): 3); -0.0108 with U-2932 [3] (10 nM, time (day): 4); -0.00129 with U-2932 [3] (10 nM, time (day): 5); 0.0756 in the assay on U-2932 [3] (10 nM, time (day): 6); -0.131 in the assay with U-2932 [3] (1000 nM, time (day): 3); -0.0418 with U-2932 [3] (1000 nM, time (day): 4). Also, the “growth inhibition by drug plus 177Lu-lilotomab satetraxetan” value in the assay with U-2932 [3] (1000 nM, time (day): 5) was -0.0272; in the assay on U-2932 [3] (1000 nM, time (day): 6) it was -0.0418.

Take `O=P1(N(CCCl)CCCl)NCCCO1` (centres undefined) [Cyclophosphamide monohydrate]: the “growth inhibition by drug plus 177Lu-lilotomab satetraxetan” value in the assay on U-2932 [3] (10 nM, time (day): 3) is -0.0289; in the assay with U-2932 [3] (10 nM, time (day): 4) it was -0.00591; with U-2932 [3] (10 nM, time (day): 5), 0.0126; in the assay on U-2932 [3] (10 nM, time (day): 6), 0.184; in the assay with U-2932 [3] (1000 nM, time (day): 3) it was -0.0442; in the assay on U-2932 [3] (1000 nM, time (day): 4), 0.00578. Also, the “growth inhibition by drug plus 177Lu-lilotomab satetraxetan” value amounted to 0.00582 in the assay with U-2932 [3] (1000 nM, time (day): 5) and 0.0795 in the assay with U-2932 [3] (1000 nM, time (day): 6).

On to `O=C(Oc1ccc([N+](=O)[O-])cc1)N1CCC(C(O)(c2ccc3c(c2)OCO3)c2ccc3c(c2)OCO3)CC1`, for which the “growth inhibition by drug plus 177Lu-lilotomab satetraxetan” value in the assay with U-2932 [3] (10 nM, time (day): 3) was -0.0245; in the assay with U-2932 [3] (10 nM, time (day): 4), 0.00325; in the assay with U-2932 [3] (10 nM, time (day): 5) it was 0.0178; in the assay with U-2932 [3] (10 nM, time (day): 6), 0.11; with U-2932 [3] (1000 nM, time (day): 3), -0.0484; with U-2932 [3] (1000 nM, time (day): 4), 0.0258. Besides, the “growth inhibition by drug plus 177Lu-lilotomab satetraxetan” value was found to be 0.0163 with U-2932 [3] (1000 nM, time (day): 5) and 0.077 in the assay with U-2932 [3] (1000 nM, time (day): 6).

On to `N[C@@H](Cc1ccc(N(CCCl)CCCl)cc1)C(=O)O` [Melphalan], for which the “growth inhibition by drug alone” value is -0.0205 in the assay on RIVA [2] (10 nM, time (day): 3); 0.000425 in the assay with RIVA [2] (10 nM, time (day): 4); -0.0866 in the assay on RIVA [2] (10 nM, time (day): 5); -0.459 with RIVA [2] (10 nM, time (day): 6); -0.259 in the assay on RIVA [2] (100 nM, time (day): 3); -0.175 in the assay on RIVA [2] (100 nM, time (day): 4). Moreover, the “growth inhibition by drug alone” value in the assay on RIVA [2] (100 nM, time (day): 5) was -0.164; with RIVA [2] (100 nM, time (day): 6), -0.265. Besides, the “growth inhibition by drug plus 177Lu-lilotomab satetraxetan” value in the assay on U-2932 [3] (10 nM, time (day): 3) worked out at 0.0197; in the assay on U-2932 [3] (10 nM, time (day): 4) it was 0.0283; with U-2932 [3] (10 nM, time (day): 5), 0.0541; in the assay on U-2932 [3] (10 nM, time (day): 6), 0.143; in the assay on U-2932 [3] (1000 nM, time (day): 3), 0.00364; in the assay on U-2932 [3] (1000 nM, time (day): 4), 0.0898. Also, the “growth inhibition by drug plus 177Lu-lilotomab satetraxetan” value with U-2932 [3] (1000 nM, time (day): 5) was 0.0598; with U-2932 [3] (1000 nM, time (day): 6), 0.0846.

For the compound `CC(C)[C@]12O[C@H]1[C@@H]1O[C@]13[C@]1(O[C@H]1C[C@H]1C4=C(CC[C@@]13C)C(=O)OC4)[C@@H]2O` [Triptolide], the “growth inhibition by drug alone” value was found to be 0.345 in the assay with U-2932 [1] (10 nM, time (day): 3); 0.52 with U-2932 [1] (10 nM, time (day): 4); 0.63 with U-2932 [1] (10 nM, time (day): 5); 0.677 with U-2932 [1] (10 nM, time (day): 6); 0.959 in the assay with U-2932 [1] (1000 nM, time (day): 3); 0.971 in the assay on U-2932 [1] (1000 nM, time (day): 4). Moreover, the “growth inhibition by drug alone” value with U-2932 [1] (1000 nM, time (day): 5) was found to be 0.978; in the assay on U-2932 [1] (1000 nM, time (day): 6) it was 0.982. In addition, the “growth inhibition by drug plus 177Lu-lilotomab satetraxetan” value was found to be 0.468 in the assay on U-2932 [3] (10 nM, time (day): 3); 0.657 in the assay on U-2932 [3] (10 nM, time (day): 4); 0.744 in the assay on U-2932 [3] (10 nM, time (day): 5); 0.774 in the assay with U-2932 [3] (10 nM, time (day): 6); 0.965 in the assay on U-2932 [3] (1000 nM, time (day): 3); 0.976 with U-2932 [3] (1000 nM, time (day): 4). Also, the “growth inhibition by drug plus 177Lu-lilotomab satetraxetan” value in the assay on U-2932 [3] (1000 nM, time (day): 5) came out at 0.981; with U-2932 [3] (1000 nM, time (day): 6), 0.986.

For `CC[C@@H](C(=O)[C@@H](C)[C@@H](O)[C@H](C)[C@@H]1O[C@@H]([C@@H](CC)C(=O)O)CC[C@@H]1C)[C@H]1O[C@]2(C=C[C@@H](O)[C@]3(CC[C@@](C)([C@H]4CC[C@](O)(CC)[C@H](C)O4)O3)O2)[C@H](C)C[C@@H]1C` [Salinomycin (Procoxacin)], the “growth inhibition by drug plus 177Lu-lilotomab satetraxetan” value stood at 0.0566 in the assay on U-2932 [3] (10 nM, time (day): 3); 0.111 with U-2932 [3] (10 nM, time (day): 4); 0.126 in the assay with U-2932 [3] (10 nM, time (day): 5); 0.245 in the assay with U-2932 [3] (10 nM, time (day): 6); 0.381 in the assay with U-2932 [3] (1000 nM, time (day): 3); 0.516 with U-2932 [3] (1000 nM, time (day): 4). Besides, the “growth inhibition by drug plus 177Lu-lilotomab satetraxetan” value in the assay on U-2932 [3] (1000 nM, time (day): 5) was determined as 0.607; in the assay on U-2932 [3] (1000 nM, time (day): 6), 0.75; in the assay with RIVA [4] (10 nM, time (day): 3), 0.491; with RIVA [4] (10 nM, time (day): 4) it was 0.572; with RIVA [4] (10 nM, time (day): 5), 0.591; with RIVA [4] (10 nM, time (day): 6), 0.6. Also, the “growth inhibition by drug plus 177Lu-lilotomab satetraxetan” value was found to be 0.481 in the assay with RIVA [4] (100 nM, time (day): 3); 0.518 in the assay with RIVA [4] (100 nM, time (day): 4); 0.517 with RIVA [4] (100 nM, time (day): 5); 0.502 with RIVA [4] (100 nM, time (day): 6).

Regarding `CC(O)(CS(=O)(=O)c1ccc(F)cc1)C(=O)Nc1ccc(C#N)c(C(F)(F)F)c1` (centres undefined) [Bicalutamide (Casodex)], the “growth inhibition by drug plus 177Lu-lilotomab satetraxetan” value with U-2932 [3] (10 nM, time (day): 3) is 0.0109; with U-2932 [3] (10 nM, time (day): 4), 0.0278; in the assay with U-2932 [3] (10 nM, time (day): 5), 0.0445; in the assay with U-2932 [3] (10 nM, time (day): 6), 0.0662; in the assay on U-2932 [3] (1000 nM, time (day): 3) it was -0.0729; with U-2932 [3] (1000 nM, time (day): 4), 0.0514. In addition, the “growth inhibition by drug plus 177Lu-lilotomab satetraxetan” value with U-2932 [3] (1000 nM, time (day): 5) was 0.0207; in the assay with U-2932 [3] (1000 nM, time (day): 6), -0.0101.

With `CC(=O)Nc1ccc(OC[C@](C)(O)C(=O)Nc2ccc([N+](=O)[O-])c(C(F)(F)F)c2)cc1` [Andarine (GTX-007)], the “growth inhibition by drug plus 177Lu-lilotomab satetraxetan” value in the assay on U-2932 [3] (10 nM, time (day): 3) is 0.0713; in the assay on U-2932 [3] (10 nM, time (day): 4) it was 0.12; in the assay on U-2932 [3] (10 nM, time (day): 5) it was 0.151; with U-2932 [3] (10 nM, time (day): 6), 0.162; with U-2932 [3] (1000 nM, time (day): 3), -0.0087; in the assay on U-2932 [3] (1000 nM, time (day): 4), 0.0374. Also, the “growth inhibition by drug plus 177Lu-lilotomab satetraxetan” value is 0.0839 in the assay with U-2932 [3] (1000 nM, time (day): 5) and 0.127 in the assay on U-2932 [3] (1000 nM, time (day): 6).
